USP8 block = inhibitors of human USP8 deubiquitinase; inhibition, % at 20 µM; AID 1645853; P40818; purified USP8, Ub-rhodamine cleavage fluorescence, 30 min; 47,000 compounds, 4.2% hits
Target sequence (P40818 whole entry, looked up): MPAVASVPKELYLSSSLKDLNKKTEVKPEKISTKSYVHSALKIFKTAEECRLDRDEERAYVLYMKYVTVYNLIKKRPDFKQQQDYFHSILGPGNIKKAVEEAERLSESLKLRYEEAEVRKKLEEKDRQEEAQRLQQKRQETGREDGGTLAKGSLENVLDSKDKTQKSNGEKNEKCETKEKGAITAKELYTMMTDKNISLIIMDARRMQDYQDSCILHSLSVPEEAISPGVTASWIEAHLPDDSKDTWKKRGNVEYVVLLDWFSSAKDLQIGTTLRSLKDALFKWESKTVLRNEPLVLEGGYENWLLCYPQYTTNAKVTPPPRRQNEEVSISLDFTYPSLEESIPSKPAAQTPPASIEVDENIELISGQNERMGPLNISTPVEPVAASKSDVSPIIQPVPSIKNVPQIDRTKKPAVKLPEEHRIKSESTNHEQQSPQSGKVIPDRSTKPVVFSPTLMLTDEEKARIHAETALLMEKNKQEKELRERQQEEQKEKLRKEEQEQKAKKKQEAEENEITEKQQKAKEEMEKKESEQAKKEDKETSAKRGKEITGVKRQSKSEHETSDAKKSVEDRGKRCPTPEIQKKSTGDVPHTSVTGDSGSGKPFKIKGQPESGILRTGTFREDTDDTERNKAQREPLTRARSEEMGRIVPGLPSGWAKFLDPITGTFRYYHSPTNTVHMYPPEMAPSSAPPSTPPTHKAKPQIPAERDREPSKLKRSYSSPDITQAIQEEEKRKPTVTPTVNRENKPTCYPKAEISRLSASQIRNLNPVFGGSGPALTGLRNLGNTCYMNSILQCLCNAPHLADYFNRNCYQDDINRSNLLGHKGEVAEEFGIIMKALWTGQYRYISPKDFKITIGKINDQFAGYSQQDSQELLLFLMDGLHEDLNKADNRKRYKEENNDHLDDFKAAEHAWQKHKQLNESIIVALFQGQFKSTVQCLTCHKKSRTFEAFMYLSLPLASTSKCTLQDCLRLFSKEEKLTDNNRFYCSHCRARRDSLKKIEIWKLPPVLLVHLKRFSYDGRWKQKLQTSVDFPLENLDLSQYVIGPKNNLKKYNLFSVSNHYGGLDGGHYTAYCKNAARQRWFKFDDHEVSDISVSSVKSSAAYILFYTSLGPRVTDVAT
USP28 block = inhibitors of human USP28 deubiquitinase | AID 1645857 | purified USP28, Ub-rhodamine cleavage fluorescence, 30 min | Q96RU2 | inhibition, % at 25 µM | 47,000 compounds, 3% hits
USP17 inh = human USP17-like deubiquitinase inhibition | A8MUK1 | inhibition, % at 50 µM | purified USP17, Ub-rhodamine cleavage fluorescence, 3 h | 47,000 compounds, 6.5% hits | AID 1645855
USP30 inh = inhibitors of human USP30 deubiquitinase | Q70CQ3 | purified USP30, Ub-rhodamine cleavage fluorescence | inhibition, % at 25 µM | 47,000 compounds, 5.3% hits | AID 1645860
USP10 inh = blocks human USP10 ubiquitin-rhodamine cleavage; purified USP10, Ub-rhodamine fluorescence, 60 min; 47,000 compounds, 1.1% hits; inhibition, % at 20 µM; AID 1645856; Q14694
A number is an active result; . = inactive; / = no result given. Most compounds without a hit are left out; they make up all but 14% or so of the library. Cut-off read from the data, not from the text of the source: active = inhibition above about 30%; inactive = the rest.

SMILES | USP8 block | USP28 block | USP17 inh | USP30 inh | USP10 inh
Cc1nnc(N2CC[C@@H]3[C@H]2CCCC(=O)N3Cc2ccccc2)c2ccccc12 | . | . | . | . | .
CC(=O)NCC(=O)N1CCN(c2nc(-c3cccnc3)nc3ccccc23)CC1 | . | . | . | . | .
CCn1c(=O)c(C(=O)Nc2ccc(Br)c(C)c2)nc2ccccc21 | . | . | . | 40 | .
CCN(Cc1ccccc1)S(=O)(=O)c1ccc(C(=O)Nc2ccc(S(N)(=O)=O)cc2)cc1 | . | . | 32.6 | . | .
COc1cccc(CNC2C3CC4CC(C3)CC2C4)c1 (centres undefined) | . | . | . | . | .
COc1ccc(-n2nnc(C(=O)Nc3nc(C)c(C)s3)n2)cc1 | . | 42 | 48 | 34 | .
CNC(=O)c1c2n(c3ncccc13)CCN(S(=O)(=O)c1ccc(C(C)(C)C)cc1)C2 | . | . | . | . | .
COC(=O)c1cc(NC(=O)Nc2ccccc2C(F)(F)F)ccc1N1CCOCC1 | . | . | . | . | .
CN1CCN(C(=O)c2cc(-c3cnc(N4CCCC4)nc3)cn2C)CC1 | . | . | . | . | .
CC(=O)c1ccccc1NS(=O)(=O)c1ccc(N2CCCC2=O)cc1 | . | . | . | . | .
COc1ccc(Cl)cc1-c1nc(-c2ccc(=O)[nH]c2)no1 | . | . | . | . | .
CNS(=O)(=O)c1cc(C(=O)NCc2ccccc2)ccc1Cl | . | . | . | . | .
Cc1ncc(C(=O)NC2CC2)c(=O)n1CC(=O)Nc1ccccc1F | . | . | . | . | .
O=C(N[C@@H]1CC[C@@H](Oc2cccnc2)[C@H](O)[C@H]1N1CCCCC1)c1ncc[nH]1 | . | . | . | . | .
CC(C)c1ccc(NC(=O)COC(=O)c2ccccc2OCc2ccc(F)cc2)cc1 | . | . | . | . | .
CC(=O)c1c(O)c2ccccc2n(Cc2ccccc2)c1=O | 36 | . | . | . | .
Cc1ccc(-n2nc(C(=O)Nc3ccc(C)cn3)c3ncn(C)c(=O)c32)cc1 | 72 | . | 75 | . | 31
CCn1c(CNS(=O)(=O)c2ccc(Cl)cc2)nnc1SCc1c(F)cccc1Cl | . | . | . | . | .
Cc1nc2ccccn2c1CN1C[C@H]2N(C)C(=O)c3ccccc3C(=O)[C@@]2(C)C1 | . | . | . | . | .
Cc1nc(N2CCCCC2)ncc1-c1cc(=O)[nH]c(Nc2nc(C)c3ccccc3n2)n1 | . | . | 66.5 | 59.9 | .
COc1ccc(NC(=O)c2nnc(C(=O)NCc3ccccc3F)s2)cc1 | . | . | . | . | .
Cc1ncoc1C(=O)N1CCCC(c2ncc(Cc3ccccc3)o2)C1 (centres undefined) | . | . | . | . | .
COc1ccc(C(=O)Nc2cc(-c3ccccn3)no2)cn1 | . | 63 | . | . | .
COc1cccc(NC(=O)c2nnn(-c3ccccc3)n2)c1 | . | 66 | . | . | .
O=C(Oc1ccc(-c2nccc(-c3cccs3)n2)cc1)c1ccco1 | 36 | . | 49 | . | .
SMILES | USP8 block | USP28 block | USP17 inh | USP30 inh | USP10 inh
CCCc1nc2c(sc3nc4c(cc32)COC(C)(C)C4)c(=O)n1CCc1ccccc1 | . | . | . | . | .
O=C(CSc1cn(CC(=O)N2CCCCC2)c2ccccc12)Nc1ccc2c(c1)OCO2 | . | . | . | . | .
Cc1ccc(Cn2ccc(NC(=O)c3cc(-c4ccco4)on3)n2)cc1 | . | . | 30.4 | . | .
O=C(CN1C(=O)C2CCCN2C(=O)c2ccc(F)cc21)NCc1ccccc1 (centres undefined) | . | . | . | . | .
Cn1nc(-c2nc(-c3ccccc3)no2)c2c1CCN(C(=O)C1CC1)C2 | . | . | 42 | 68 | .
CCn1cc(S(=O)(=O)Nc2ccccc2F)c2cccnc21 | . | . | . | . | .
Cc1nc2cc(-c3ccccc3)nn2c(C)c1CC(=O)Nc1ccc(F)cc1 | . | . | . | . | .
CSc1nc(SCC(N)=O)c2c3c(sc2n1)COC(C)(C)C3 | . | . | 61 | 44 | .
Cc1nc(C(=O)NC2(O)C(=O)c3ccccc3C2=O)cs1 | 72 | . | 94 | 35 | .
Cc1cc(C)n(-c2ccc(C(=O)NCc3cn(C)cn3)cn2)n1 | . | . | . | . | .
O=C(c1ccco1)N1CCCC(c2nc(-c3ccncc3)ncc2-c2ccncc2)C1 (centres undefined) | . | . | . | . | .
Cc1ccc(S(=O)(=O)CCSc2cccc(C(=O)NCc3ccccc3)c2)cc1 | . | . | . | . | .
CS(=O)(=O)c1cccc(N2CCN(Cc3ccc(F)cc3F)C2=O)c1 | . | 33 | . | . | .
Cc1ccc(C)c(N(C(C)C(=O)NCc2ccncc2)S(C)(=O)=O)c1 (centres undefined) | . | . | 35 | 35 | .
Cc1cc(C)n(CC2CCN(S(=O)(=O)/C=C/c3ccccc3)CC2)n1 | . | . | . | . | .
CN(C(=O)c1c(-c2ccccc2)nnc2ccccc12)c1cccc(Cl)c1 | . | . | . | . | .
Cc1ccc(N2C(=O)c3cccnc3C2CC(=O)N2CCC3(CC2)OCCO3)cc1 (centres undefined) | . | . | . | . | .
O=S(=O)(Nc1ccc(Oc2ncnc3cc(Cl)ccc23)nc1)c1ccc(S(=O)(=O)c2ccccc2)s1 | . | . | . | . | 45
Cc1nn(-c2ccc(Cl)cc2)c2[nH]c(=O)c(CNCc3ccc(F)cc3)cc12 | 76 | . | . | . | .
Cc1ccc(NS(=O)(=O)c2cc(C(=O)NCc3ccncc3)ccc2C)c(C)c1 | . | . | . | . | .
CC(C)[C@@H](NC(=O)C1CCN(C(=O)[C@H](N)Cc2ccccc2)CC1)C(=O)NCc1ccccc1F | . | . | . | 43 | .
COc1ccc(CCNC(=O)CSc2nnc(NC(=O)c3ccccc3OC)s2)cc1OC | . | . | . | 32 | .
Cc1ccc(CSC2=NS(=O)(=O)c3ccccc3N2)cc1 | . | 57 | . | . | .
CCCOc1ccc(NC(=O)COc2ccc(C(C)(C)C)cc2)c2cccnc12 | . | . | . | . | .
COc1ccc(C(=O)Cn2nc(-c3ccco3)c(-c3cc(C)no3)cc2=O)cc1 | . | . | 47 | . | .
SMILES | USP8 block | USP28 block | USP17 inh | USP30 inh | USP10 inh
Cc1ccc(S(=O)(=O)C2CCN(Cc3ccc4ccccc4c3)CC2)cc1 | . | . | . | . | .
CCOc1ccc(NS(=O)(=O)c2c[nH]c3ccc([N+](=O)[O-])cc23)cc1 | . | . | 53 | 63 | .
N#Cc1ccc(Cc2ncc(C(F)(F)F)cc2Cl)s1 | . | 59.8 | . | . | .
Cc1sc2ncnc(OCC(=O)c3cc(F)ccc3F)c2c1C | . | . | . | . | .
COc1ccc(C(=O)NCCc2nnc3ccc(SCC(=O)NCc4ccc(F)cc4)nn23)cc1 | . | . | 46 | 52 | .
CCC(=O)Nc1ccc(-n2cnc(C(=O)NC3CCCC3)c2)nc1 | . | . | . | 31.9 | .
Cc1ccc(Nc2nc(C(=O)NCc3ccc4c(c3)OCO4)cc3occc23)cc1Cl | 76 | . | 66 | . | .
O=C(Cc1cccc(F)c1)N1CCN(C(=O)c2cc(-c3ccccn3)n[nH]2)CC1 | . | . | . | . | .
COc1cc(OC)cc(C(=O)Nc2ccc(O)c(-c3nc4cnccc4o3)c2)c1 | . | . | 35 | . | .
Nc1c(C(=O)Nc2cc(C(F)(F)F)ccc2Cl)sc2nc3c(cc12)CCC3 | . | . | . | . | .
COc1ccccc1NC(=O)N1CCCC1c1nc(-c2cccc(Cl)c2)no1 (centres undefined) | . | . | . | 40 | .

Assay outcomes deposited in PubChem by Buhrlage Lab, Dana-Farber Cancer Institute and Novartis Institutes for BioMedical Research (Cambridge, Mass).
